The values below come from the supplement of paper PMC10338343.

± gives the standard deviation. Some results are limits rather than exact numbers.
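Note: 1 nM active piRISC with 0.1 nM target library at 33 °C single turnover.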

The experiment has as its system MILI (PIWIL2) piRISC loaded with L1MC piRNA (26 nt). Put plainly: pre-steady-state target cleavage rate (min^-1); guide: L1MC piRNA 5'p-UAACUAAAUACUAUGCAAGCUGUAGG; MIWI and MILI are mouse PIWI proteins and EfPiwi is from a freshwater sponge; tags in brackets are library labels; higher = faster piRNA-guided slicing of the target. Particulars: auxiliary factor: 500 nM mouse GTSF1. The procedure, abridged:
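In this Cleave-'n-Seq assay, uncleaved targets were sequenced and normalised to depth and to weakly complementary targets. They came from a transcribed, DNA-blocked target RNA library […] mixed with 1 nM active affinity-purified piRISC carrying one synthetic guide, with or without 500 nM GTSF1 partner protein, in HEPES–potassium acetate buffer at 33 °C for 0–8 or 0–960 min. After three trials were pooled and k3 was capped at 0.0001 min^-1, the pre-steady-state cleavage rate was obtained from a burst-and-steady-state fit.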
Take UCCUGGAUGAGCUUGCAUUGUAUUUACUUA: the “pre-steady-state target cleavage rate” value turned out to be 0.031 ± 0.012.
The result for UCCUGGAACAGCUUGCAUAGUAAUAAGUUA reads 0.103 ± 0.018; that for UCCUGGAUCAGCUUCGAUAGUAUUUAGUAA, 0.158 ± 0.016; that for UCCUGGUACAGCUUGCAUAGAUUUUAGAAA, 0.00722 ± 0.0042.
Next, UCCUGGAUCAGGAAGCAUAGUAUUUACAAA: 0.00413 ± 0.0036; UCCUGGAUCAGCUUGCAUAGUAUUUUCUAA: 0.0634 ± 0.017; UCCUGGAUGUCGAACGUAUCUAUAAUGUUA: less than 0.0001.
The result for UCCUGGUACAGGUUGCAUAGUAUUUAGAAA reads 0.043 ± 0.013; that for UCCUGGAACAGCUUGCUAAGUAUUUAGAAA, 0.0282 ± 0.01; that for UCCUGGAACAGCUUGCAUACUAUUUACUUA, 0.0611 ± 0.015.
In the case of UCCUGGAACAGCUUGCAUAGUAUAUAGAUA, the “pre-steady-state target cleavage rate” value is 0.0877 ± 0.022.
For UCCUGGAUGUCCAUGCAUAGAAUUUAGUUA, the “pre-steady-state target cleavage rate” value worked out at 0.0111 ± 0.0048.
On to UCCUGGAACAGGAAGCAUAGUAUUUUCAAA, for which the “pre-steady-state target cleavage rate” value was determined as 0.00836 ± 0.0043.
In the case of UCCUGGAACAGGAAGCAUAGUAUUUACAAA, the “pre-steady-state target cleavage rate” value turned out to be 0.061 ± 0.02.
The result for UCCUGGAUCAGCUUGCAUAGUAAUUACAAA reads 0.145 ± 0.04; that for UCCUGCUACAGCUUGCAUAGUAUAAAGUAA, 0.0784 ± 0.021; that for UCCUGGAACAGCUUGGUAAGUAUUUAGAAA, 0.0429 ± 0.015.
The result for UCCUGGAUGUGCUUGCAUAGUUUUUUGUUA reads 0.0102 ± 0.0056.
The result for UCCUGGAUGUGGUUGCAUAGUAUUUAGAAA reads 0.0521 ± 0.022.
As to UCCUGGAUGAGCUUGGAUAGUAUUAAGUUA, the “pre-steady-state target cleavage rate” value is 0.0932 ± 0.022.
Next, UCCUGGAUGUCGAUGCAGAGUAUUUAGUUA: 0.00473 ± 0.0028; UCCUGGAUGACGUUGCAUAGUAUUUACAAA: 0.0104 ± 0.0057; UCCUGGAACAGCUUGCUUAGUAUUUAGAAA: 0.142 ± 0.029.
Next, UCCUGCUACAGCUUGCAAUGUAUUUAGUAA: 0.124 ± 0.023.
